Results on 26 compounds are retold here after PubChem BioAssay AID798 (PCMD, 2007).

SMILES strings stand for the structures. The whole screen tested about 220,000 compounds, of which about 300 (0.14%) were called active. This is one part of a sample in which actives are shown more often than they occur. Unmarked numbers belong to inactive results.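 The calls were made as follows: active = inhibition of at least 40%; inactive = inhibition below 40%.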

The target in the experiment is Coagulation factor XI (Homo sapiens) (UniProt P03951). Description: factor XIa enzyme inhibition, large library – biochemical, 1536-well, primary screen (AID 798).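 Also: fluorescence of freed AMC excited at 355 nm; 0% = enzyme without compound and 100% = no enzyme blank.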 The following applies: purified FXIa, Boc-Glu-Ala-Arg-AMC fluorogenic substrate; at 5 µM; active compounds read high.
Sequence of Coagulation factor XI (Homo sapiens) (P03951 19-387 limits assumed): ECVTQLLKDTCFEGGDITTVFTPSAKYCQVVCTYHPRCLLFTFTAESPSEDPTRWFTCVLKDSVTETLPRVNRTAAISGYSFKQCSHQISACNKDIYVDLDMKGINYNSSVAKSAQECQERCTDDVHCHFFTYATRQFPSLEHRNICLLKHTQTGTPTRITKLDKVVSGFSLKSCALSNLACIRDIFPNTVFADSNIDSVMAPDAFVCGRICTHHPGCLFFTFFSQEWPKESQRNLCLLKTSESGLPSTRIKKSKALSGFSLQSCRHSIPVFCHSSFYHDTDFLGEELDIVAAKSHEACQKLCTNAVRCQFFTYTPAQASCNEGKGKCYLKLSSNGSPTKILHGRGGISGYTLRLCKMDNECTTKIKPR
Sequence of Coagulation factor XI (Homo sapiens) (P03951 388-625 limits assumed): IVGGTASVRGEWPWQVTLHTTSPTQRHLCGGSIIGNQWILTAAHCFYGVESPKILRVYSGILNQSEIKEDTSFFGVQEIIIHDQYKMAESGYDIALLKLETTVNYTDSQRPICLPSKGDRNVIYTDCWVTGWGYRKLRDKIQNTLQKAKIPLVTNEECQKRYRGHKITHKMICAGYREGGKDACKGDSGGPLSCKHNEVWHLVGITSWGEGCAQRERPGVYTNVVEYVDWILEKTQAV
In general, inhibition refers to the change of the read-out against control, counted positive when it falls. Regarding `Cc1nc(N)sc1N=Nc1c(C)n(C)n(-c2ccccc2)c1=O`, the inhibition is 1.75%.

As for `Cc1ccc(C(=O)NNC(=O)OC(C)(C)C)c(Cl)c1`, the inhibition was 8.12%.

Take `Cc1ccc(Cl)c(OCC(=O)NN2CCN(C)CC2)c1`: the inhibition was -0.31%.

Regarding `COc1ccccc1-n1c(C)nc2cc(C(=O)NCc3ccc4c(c3)OCO4)ccc21`, the inhibition is 1.71%.

Regarding `CCOC(=O)COc1cc(O)c2c(=O)cc(-c3ccccc3)oc2c1`, the inhibition was 45% (active).

Take `COc1ccc(C(=O)N/N=c2\oc3ccccc3cc2C(N)=O)cc1`: the inhibition is 8.97%.

Consider `COc1ccccc1OCC(=O)OCn1c(SC)nnc(C)c1=O`, for which the inhibition is 5.82%.

`Cc1cc(C(=O)CSc2nc(N)cc(=O)[nH]2)c(C)n1Cc1ccco1`: the inhibition was -4.8%.

Turning to `COc1ccc(C(=O)NNC(=O)c2cc(C)[nH]n2)cc1`, the inhibition was 1.62%.

In the case of `O=S(=O)(NC(=S)Nc1ccccc1)c1ccc(F)cc1`, the inhibition was 4.03%.

For `CCOC(=O)c1ccc(NC(=O)Cn2cnc3cc(C)c(C)cc32)cc1`, the inhibition was -1.09%.

For `O=C(NCC(=O)N(CC1CCCO1)C(C(=O)NC1CCCCC1)c1ccccc1)c1ccco1` (stereo unspecified), the inhibition was -1.28%.

Consider `Oc1ccc2ccccc2c1N=Nc1nccs1`, for which the inhibition is 1.08%.

Turning to `CN(CCc1ccccn1)C(=O)CCC1CCCN(Cc2ccccc2OC(F)F)C1` (stereo unspecified), the inhibition was -3.18%.

As to `Cc1cnc(NC(=O)c2ccccn2)s1`, the inhibition is -1.62%.

For the compound `O=C(Cn1cc(C(F)(F)F)ccc1=O)N/N=C/c1ccc(Cl)cc1Cl`, the inhibition was 6.17%.

With `CC(NC(=S)NNS(=O)(=O)c1ccc(C(C)(C)C)cc1)c1ccccc1` (stereo unspecified), the inhibition was -2.57%.

Turning to `CN(CC(=O)Nc1ccc(F)cc1)CC(=O)Nc1ccc(Cl)c(S(=O)(=O)N2CCOCC2)c1`, the inhibition was 0.07%.

Turning to `COc1ccc(/C=N/n2c(C)cc(C)cc2=O)cc1`, the inhibition is 44.1% (active).

For the compound `COCCN(CCOC)c1nc(N)c2c(N)nc3c(c2c1C#N)CC(=O)N3Cc1ccc(Cl)cc1`, the inhibition is -10.3%.

With `Cc1ccc(NC(=O)NC(=O)CSc2nnc(-c3ccc(OC(F)F)cc3)n2N)c(C)c1`, the inhibition was 3.67%.

As for `NS(=O)(=O)c1ccc(CCNC(=O)NC2CCCCC2)cc1`, the inhibition is 3.22%.

As to `NC(=O)COC(=O)c1cc(S(=O)(=O)N2CCN(c3ccccc3)CC2)ccc1Cl`, the inhibition is -1.04%.

Regarding `COc1ccc(CN(C(=O)c2cccs2)c2nccs2)cc1OC`, the inhibition was 0.51%.

For `COc1nc(NC2CCCCC2)nc(N2CCCCCC2)n1`, the inhibition was 5.12%.

As to `O=C(CC(NC(=O)c1ccccc1)c1ccccc1)Nc1ccc(F)c(F)c1` (stereo unspecified), the inhibition is -2.03%.
